# Pf growth 96h: inhibits malaria parasite growth, 96 h; P. falciparum luciferase reporter growth, 96 h; Potency, µM (titrated, usually from 28.7 µM), for inactives: at the highest dose activity change, negative = inhibition, actives largely listed as inhibitors; 6.9% of 320,000 active; AID 504834; further: potency means the concentration at half of the fitted maximal effect; on the % scale 0 is the no-effect control and ±100 the full control effect
#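 Readout is luminescence from an integrated firefly luciferase in P. falciparum. Red cells, 2% hematocrit and 0.05% parasitemia final, were cultured with compound through two parasite generations (96 hours) at 37 C, 5% CO2.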
# Shiga inhibitor: inhibitors of Shiga toxin in Vero cells. Vero cells, Shiga toxin protein synthesis inhibition reporter. inhibition, % at 38.7 µM. 9.2% of 290,000 active. AID 2315; in the data active means inhibition mostly above about 28%, no sharp cut-off; inactive means mostly below about 43%; further: 0% is about no effect
# Pf growth 48h: P. falciparum growth inhibition at 48 hours (one generation). Potency, µM (highest dose often 28.7 µM), without a hit: top-dose activity change, negative = inhibition, most hits filed as inhibitors. P. falciparum luciferase growth in erythrocytes, 48 h. AID 504832. 5.9% of 310,000 active; further: potency means the concentration at half of the fitted maximal effect; on the % scale 0 is the no-effect control and ±100 the full control effect
#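 Read-out is firefly luciferase luminescence from an integrated reporter in P. falciparum, so falling signal marks reduced parasite growth. Infected erythrocytes were at 2% hematocrit and 0.1% parasitemia (final) in Albumax-supplemented RPMI 1640.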
# SARS PLpro yeast: inhibitors of SARS-CoV papain-like protease in yeast | AID 485353 | 0.19% of 330,000 active | Potency, µM (doses to about 32.9 µM), for inactives: at the top dose activity, positive = growth rescue, usual class: activators | S. cerevisiae expressing SARS-CoV PLpro, growth rescue; calls by dose curve; further: potency means the concentration at half of the fitted maximal effect; 0% is about no effect; nearly all actives have a fitted effect of over 55% in size
# AMA1-RON2 inh: inhibitors of Plasmodium falciparum AMA1-RON2 interaction; AlphaScreen AMA1-biotinylated RON2 peptide binding; Potency, µM (highest dose often 58.2 µM), without a hit: at the highest dose activity change, negative = inhibition, hits mostly inhibitors; 0.2% of 360,000 active;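 further: potency means the concentration at half of the fitted maximal effect; 0% = vehicle wells and -100% = peptide control; nearly all actives have a fitted effect of over 45% in size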
#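 AMA1 (3D7) with his tag at 25 nM final met compounds first, then biotinylated RON2 peptide at 25 nM; detection used donor plus acceptor beads, 10 µg/mL apiece, read by AlphaScreen after 30 min at room temperature.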
# Cycloheximide cs: counter-screen hit for Shiga toxin inhibitors, cycloheximide | 12% of 300,000 active | cell reporter, cycloheximide protein synthesis inhibition counterscreen | max response, %; in the data active means max response mostly above about 13%, no sharp cut-off; inactive means mostly below about 14%; further: read at 38.3 µM for the half of the compounds with a filed dose; 0% is about no effect
# * hit, by the source's call; ? = inconclusive; · = not tested or not shown; [ ] = remark or other dose. Hits are enriched below; roughly 19% of the tested compounds scored in any of these assays. Unless noted, the call rests on the fitted dose curve; in most records, active means well fitted curve in the direction sought with a large enough effect; inconclusive means small, poorly fitted or top-dose-only effect, or another doubt; inactive means no such curve, though single readings can be large; an effect the other way counts as inactive or inconclusive.
SMILES,Pf growth 96h,Shiga inhibitor,Pf growth 48h,SARS PLpro yeast,AMA1-RON2 inh,Cycloheximide cs
CC(C)CNC(=O)c1ccccc1NC(=O)c1ccc(CSc2ccccc2)cc1,10µM*,-3,13µM*,-35%,9%,9
Cc1ccc(-n2nnnc2CNC(=O)c2ccc3c(c2)OCO3)cc1C,34%,16,13%,?,32%,-4
Cc1ccc(CSc2nnc([C@@H]3CCCN3C(=O)OC(C)(C)C)o2)cc1,?,26,?,0%,-10%,-3
CCc1ccc2[nH]c(=O)c(CN(CC3CCCO3)C(=S)NCc3ccco3)cc2c1 (stereo not drawn),?,8,?,1%,-13%,22*
CCc1ccc(/C=C/c2c[nH]c3ccccc23)[n+](CC)c1,0.074µM*,-3,0.21µM*,3%,-6%,-1
COc1ccc(/C=C/C(=O)NC(=S)NNC(=O)c2ccco2)cc1,10µM*,9,34%,-8%,-6%,4
O=C1NC[C@H](CCCCN2C[C@H](Cc3ccc(O)cc3)N(Cc3ccccc3)C(=O)C2=O)N(CC2CCCCC2)C1=O,·,·,·,·,-3%,·
O=C(/C=C/c1cccc([N+](=O)[O-])c1)NCCSCc1c(Cl)cccc1Cl,-9%,-13,-3%,-7%,2%,-2
CCn1c(N2CCN(CC(=O)c3c(C)n(C)c4ccccc34)CC2)nc2c1c(=O)[nH]c(=O)n2C,1.3µM*,-11,·,-14%,10%,-2
Cc1cc(C(=O)N/N=C(\CCC(=O)O)c2cccs2)c2ccccc2n1,56%,-21,18%,0%,40%,-7
CSc1nnc(N(CCC#N)CCC#N)s1,3%,-25,-10%,1%,3%,-7
CCCNC(=O)c1cc(C2CCCCN2C(=O)c2ccc(NC(C)=O)cc2)on1 (stereo not drawn),·,·,·,·,4%,·
C[C@H]1CN([C@@H](C)CO)C(=O)CCCn2nncc2CO[C@@H]1CN(C)Cc1ccc(C(=O)O)cc1,·,·,·,·,-1%,·
O=C(CSc1ccc2nnc(-c3ccccn3)n2n1)Nc1ccc2c(c1)OCO2,1.9µM*,-16,3.7µM*,6%,?,-1
COc1ccc(Cl)cc1-c1csc(N)n1,16%,-4,42%,-6%,-9%,-2
Cc1cccc(NC(=O)Nc2cccc(F)c2)n1,-24%,79*,62%,-16%,2%,52*
CC(=O)N1N=C(c2ccc(Br)cc2)CC1c1cn(C)c2ccccc12 (stereo not drawn),?,2,4%,-41%,-26%,1
NCCNc1ccc([N+](=O)[O-])c(Sc2nc3ccccc3[nH]2)c1,13µM*,3,?,2%,-13%,-4
CCN(CC)c1ccc(S(=O)(=O)N2CCOCC2)cc1NC(=O)CSc1n[nH]c(N)n1,1%,44*,8%,1%,10%,45*
CC1(C)O[C@H]2OC([C@H](O)CON3C(=O)c4ccccc4C3=O)[C@H](O)[C@H]2O1 (stereo partly drawn),-32%,-10,5%,15%,6%,-4
CCOc1ccc(S(=O)(=O)NC2=NCCCCC2)cc1,-25%,·,?,0%,3%,·
CCCS(=O)(=O)Nc1cccc(-c2cn3c(n2)SCC3)c1,14%,-3,-7%,6%,-2%,-2
CCOC(=O)C1CCN(c2ncnc3c2cnn3-c2ccccc2)CC1,·,37,26%,-3%,1%,18*
CC(C)NC(=O)COc1coc(CN2CCN(c3cccc(Cl)c3)CC2)cc1=O,12µM*,-7,2%,-4%,-6%,-3
C=CCn1c(C)cc(C(=O)COc2ncnc3sccc23)c1C,-26%,120,132%,-4%,-6%,40*
O=[N+]([O-])c1ccc(Cl)c(S(=O)(=O)N2CCCCCC2)c1,10µM*,-2,-19%,-8%,-6%,-1
CN(C)CCn1c(SCc2ccccc2C#N)nc2c(sc3ccccc32)c1=O,6.6µM*,38,?,-3%,-5%,11
CC(OC(=O)Cn1[nH]c(=O)c2ccccc2c1=O)C(=O)Nc1ccc(F)cc1 (stereo not drawn),12%,·,0%,6%,17%,·
Cc1cccc(-c2nc(NCCCN3CCOCC3)c3ccccc3n2)c1,2.9µM*,-3,·,-8%,-6%,7

# Assay outcomes from PubChem BioAssay.
